Pol kappa inh – blocks human DNA polymerase kappa activity. Q9UBT6. purified Pol kappa, fluorescent DNA synthesis assay, 10 min. Potency, µM (series often up to 107 µM), for the others: top-dose activity, negative = inhibition, most hits filed as inhibitors. actives 0.53% (n = 400,000). AID 588579; further: on the % scale 0 is the no-effect control and ±100 the full control effect
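Readout: fluorescence, taken kinetically at 0 and 10 min. Conditions: 10 nM Pol kappa, 15 min RT compound preincubation, 50 nM substrate final. Controls: enzyme-free buffer wells.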
Pol iota inh – inhibitors of human DNA polymerase iota | Q9UNA4 | Pol iota fluorescent replication assay, 10 min | Potency, µM (doses to about 115 µM), for inactives: at the top dose activity, negative = inhibition, actives largely listed as inhibitors | actives 1% (n = 390,000)
Target sequence (Q9UNA4 whole entry, looked up): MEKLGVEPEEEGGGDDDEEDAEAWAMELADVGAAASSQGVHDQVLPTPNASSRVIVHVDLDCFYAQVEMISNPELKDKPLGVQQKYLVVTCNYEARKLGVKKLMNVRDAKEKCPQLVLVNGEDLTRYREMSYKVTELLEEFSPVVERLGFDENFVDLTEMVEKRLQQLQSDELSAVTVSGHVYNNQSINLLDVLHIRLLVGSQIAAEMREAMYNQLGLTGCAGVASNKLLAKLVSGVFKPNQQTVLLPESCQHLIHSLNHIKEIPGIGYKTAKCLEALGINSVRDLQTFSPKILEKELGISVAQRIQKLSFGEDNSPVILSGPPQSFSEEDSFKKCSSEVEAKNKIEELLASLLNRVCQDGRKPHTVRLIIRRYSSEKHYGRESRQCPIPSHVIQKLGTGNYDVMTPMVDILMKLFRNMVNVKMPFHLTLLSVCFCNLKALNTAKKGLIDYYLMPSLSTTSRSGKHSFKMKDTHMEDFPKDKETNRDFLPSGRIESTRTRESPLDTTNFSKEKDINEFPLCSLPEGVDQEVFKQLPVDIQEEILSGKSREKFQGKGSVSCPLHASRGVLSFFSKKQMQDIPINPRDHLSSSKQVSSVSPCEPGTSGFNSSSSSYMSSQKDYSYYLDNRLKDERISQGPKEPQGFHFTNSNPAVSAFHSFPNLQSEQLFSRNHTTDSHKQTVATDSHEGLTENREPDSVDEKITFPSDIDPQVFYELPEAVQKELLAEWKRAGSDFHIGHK
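Fluorescent replication assay read twice, at 0 min and 10 min after adding 50 nM (final) substrate. Enzyme (10 nM) and compounds were first incubated 15 min at room temperature; enzyme-free buffer wells were negative controls.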
FEN1 inh-1 – human FEN1 inhibition | actives 0.35% (n = 390,000) | Recombinant FEN1 flap cleavage, fluorescence, 15 min | AID 588795 | Potency, µM (highest dose often 114 µM), inactives show at the top dose activity change, negative = inhibition, actives largely listed as inhibitors; further: on the % scale 0 is the no-effect control and ±100 the full control effect; nearly all actives have a fitted effect of over 65% in size
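Read-out was taken twice, immediately and after 15 min, following addition of 50 nM substrate to 10 nM FEN1 that had sat with test compound for 15 min at room temperature. Curves came from a four-parameter Hill model.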
POLB inh – blocks human DNA polymerase beta activity. AID 485314. Potency, µM (highest dose often 114 µM), for inactives: at the top dose activity change, negative = inhibition, hits mostly inhibitors. actives 1.3% (n = 340,000). Pol beta primer extension/strand displacement, fluorescence kinetic. P06746; further: on the % scale 0 is the no-effect control and ±100 the full control effect
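Homogeneous kinetic assay of primer extension and strand displacement by 10 nM Pol beta, preincubated 15 min at room temperature with compound before 50 nM substrate (final) was added. Read at 0 and 10 min; four-parameter Hill fit.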
WRN inhibitor – WRN helicase (human) inhibition | WRN helicase unwinding, fluorescent forked duplex, kinetic | Potency, µM (series often up to 114 µM), inactives show top-dose activity change, negative = inhibition, most hits filed as inhibitors | AID 651768 | actives 0.46% (n = 360,000); further: on the % scale 0 is the no-effect control and ±100 the full control effect; nearly all actives have a fitted effect of over 55% in size
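Kinetic red-fluorescence monitoring (525/598 nm) tracks WRN helicase activity after 100 nM fluorophore-quencher forked duplex and 2 mM ATP are added to 20 nM enzyme pretreated 15 min at room temperature with compound.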
Pol eta inh – blocks human DNA polymerase eta activity | Q9Y253 | recombinant Pol eta, fluorescent DNA replication assay | Potency, µM (series often up to 114 µM), without a hit: at the top dose activity change, negative = inhibition, usual class: inhibitors | actives 1.2% (n = 390,000) | AID 588591; further: on the % scale 0 is the no-effect control and ±100 the full control effect
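Pol eta at 10 nM preincubated with compounds 15 min at room temperature; reaction started with fluorescent substrate (50 nM final) and read kinetically at 0 and 10 min.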
FEN1 inh-2 – FEN1 inhibition, cherry-pick retest. shares compounds with FEN1 inh-1. FEN1 flap cleavage, TAMRA/BHQ2 fluorogenic DNA substrate. Potency, µM, actives largely listed as inhibitors. actives 79% (n = 880); further: nearly all actives have a fitted effect of over 60% in size
Active calls of the source: *; [ ] = remark or other dose. Most compounds without a hit are left out; they make up all but 2.4% or so of the library. The call rests on the fitted dose curve; in most records, active means well fitted curve in the direction sought with a large enough effect; inconclusive means small, poorly fitted or top-dose-only effect, or another doubt; inactive means no such curve, though single readings can be large; an effect the other way counts as inactive or inconclusive. Potency means the concentration at half of the fitted maximal effect.

`COc1ccc(NC(=O)Cn2c(SCc3cccc(Cl)c3)nc3ccncc32)c(OC)c1OC` gave Pol kappa inh -6.9%, Pol iota inh -8.0%, FEN1 inh-1 -19.4%, POLB inh 6.6% and Pol eta inh -11.2%.
`O=c1c2ccccc2nc(N/N=C/c2ccc(O)cc2)n1O` gave Pol kappa inh 0.5%, Pol iota inh -5.7%, FEN1 inh-1 25.1µM*, POLB inh 6.4%, WRN inhibitor -10.8%[57.1 µM], Pol eta inh -13.7% and FEN1 inh-2 30.1*.
For CCCNC(=O)c1ccc2c(=O)c(O)c(-c3cccc(Br)c3)[nH]c2c1 the results were Pol kappa inh -12.3%, Pol iota inh inconclusive, FEN1 inh-1 31.6µM*, POLB inh -0.9%, WRN inhibitor 3.3%[11.6 µM], Pol eta inh -16.5% and FEN1 inh-2 37.9*.
For O=C1CSc2ccc(S(=O)(=O)NCc3ccccc3Cl)cc2N1 the results were Pol kappa inh -17.1%, Pol iota inh 25.3%, FEN1 inh-1 0.1%, POLB inh 14.5%, WRN inhibitor -6.3% and Pol eta inh inconclusive.
O=C1C(=O)N(O)C2CCCCC2N1O (stereo not drawn) was read as Pol kappa inh -0.1%, Pol iota inh 43.5%, FEN1 inh-1 17.8µM*, POLB inh 16.9%, WRN inhibitor 11.6%, Pol eta inh -21.3% and FEN1 inh-2 23.9*.
O=C(COC(=O)c1ccc([N+](=O)[O-])o1)Nc1cccc(S(=O)(=O)N2CCCCC2)c1 was read as Pol kappa inh -28.0%, Pol iota inh 17.9%, FEN1 inh-1 inconclusive, POLB inh 1.3%, WRN inhibitor 4.1%[11.6 µM], Pol eta inh 3.0% and FEN1 inh-2 30.1*.
O=C(O)Cc1ccc(NC(=O)c2ccc3c(c2)C(=O)N(Cc2ccccc2)C3=O)cc1 was read as WRN inhibitor -7.9% and Pol eta inh -12.2%.
For Cc1ccc(-c2ccc(=O)n(CC(=O)Nc3ccc(C(C)C)cc3)n2)cc1 the results were Pol kappa inh 7.0%, Pol iota inh 6.1%, FEN1 inh-1 -4.2%, POLB inh 4.8% and Pol eta inh -21.7%.
COc1ccc(CCNC(=O)CCn2c(=O)c3ccccc3n(Cc3cc(C)ccc3C)c2=O)cc1OC was read as Pol kappa inh -10.8%, Pol iota inh 7.3%, FEN1 inh-1 -0.8%, POLB inh inconclusive and Pol eta inh 1.3%.
`Cc1ccc(NC(=O)COC(=O)c2ccc([N+](=O)[O-])o2)cc1S(=O)(=O)N1CCCCC1` gave Pol kappa inh 3.3%, Pol iota inh 100.3%, FEN1 inh-1 inconclusive, POLB inh inconclusive, WRN inhibitor -5.0%, Pol eta inh -13.2% and FEN1 inh-2 26.9*.
`COc1cc(N/C(N)=N/c2nc(C)cc(C)n2)cc(OC)c1` gave Pol kappa inh -1.3%, Pol iota inh -9.5%, FEN1 inh-1 inconclusive, POLB inh 78.1%, WRN inhibitor 39.1%, Pol eta inh -0.4% and FEN1 inh-2 53.6*.
For COCCNC(=O)c1ccccc1NC(=O)c1nsc2ccccc12 the results were Pol kappa inh -4.9%[60.1 µM], Pol iota inh -27.5%, FEN1 inh-1 -15.5%, POLB inh -0.5% and Pol eta inh 3.1%.
`O=C(Nc1ccc(S(=O)(=O)Nc2nccs2)cc1)c1ccc(S(=O)(=O)N2CCOCC2)cc1` gave Pol kappa inh -8.9%, Pol iota inh 11.2%, FEN1 inh-1 -9.7%, POLB inh 6.9%, WRN inhibitor 3.8% and Pol eta inh -16.8%.
`Cc1c(C(=O)Nc2cccc(C#N)c2)sc2nc3n(c(=O)c12)CCCCC3` gave Pol kappa inh -5.7%, Pol iota inh 14.6%, FEN1 inh-1 27.8%, POLB inh 1.7% and Pol eta inh -4.0%.
CCN1C(=NCc2cccc(Cl)c2)N[C@@H](c2cccc(C(F)(F)F)c2)C(C(=O)OC)=C1C was read as Pol kappa inh -14.6%, Pol iota inh inconclusive and FEN1 inh-1 2.2%.
COc1cc(/C=C2/SC(=S)N(CC3CCCO3)C2=O)ccc1O (stereo not drawn) was read as Pol kappa inh -21.0%, Pol iota inh inconclusive, FEN1 inh-1 44.7µM*, POLB inh inconclusive, WRN inhibitor 79.4µM*, Pol eta inh inconclusive and FEN1 inh-2 42.6*.
Screening Cc1cc(C)c2c(=N)c3ccccc3n(CCCCCCCCn3c4ccccc4c(=N)c4c(C)cc(C)nc43)c2n1 returned Pol kappa inh -35.4%, Pol iota inh inconclusive, FEN1 inh-1 7.08µM*, WRN inhibitor 50.1µM*, Pol eta inh inconclusive and FEN1 inh-2 5.36*.
CCOCCCNC(=O)c1cc2c(-c3ccc(OC)c(OC)c3)nn(C)c2s1 was read as Pol kappa inh 0.0%, Pol iota inh -5.5%, FEN1 inh-1 inconclusive, POLB inh -24.3% and Pol eta inh inconclusive.
Screening CN(C)c1ccc(/C=[N+]2\C(=O)CC(=O)NC2=O)cc1 returned Pol kappa inh -3.4%, Pol iota inh 17.5% and FEN1 inh-1 -5.3%.
Screening O=C(COC(=O)c1ccc([N+](=O)[O-])o1)NCc1ccc(F)cc1 returned Pol kappa inh -25.2%, Pol iota inh inconclusive, FEN1 inh-1 inconclusive, WRN inhibitor 15.0%, Pol eta inh 89.1µM* and FEN1 inh-2 13.5*.
For CCC(=O)Nc1nnc(SCc2cc(=O)c3cc(C)ccc3[nH]2)s1 the results were Pol kappa inh -7.1%[60.1 µM], Pol iota inh -15.6%, FEN1 inh-1 -3.3%, POLB inh -11.0% and Pol eta inh 6.1%.
For Cc1cccc(NC(=O)Cn2c(=O)n(CCCCCC(=O)NCc3ccc4c(c3)OCO4)c(=O)c3sccc32)c1 the results were Pol kappa inh -8.1%, Pol iota inh -5.2%, FEN1 inh-1 19.9%, POLB inh -6.4% and Pol eta inh 14.9%.
COc1ccc(CCn2c(C3CCCCC3)nc3c(c(=O)c4ccccc4n3C)c2=O)cc1 was read as Pol kappa inh 2.9%, Pol iota inh 14.7%, FEN1 inh-1 -8.4%, POLB inh inconclusive, WRN inhibitor -6.7% and Pol eta inh -5.0%.
Screening CCOc1ccc(N=Cc2c(C)[nH]n(-c3nc4ccccc4[nH]3)c2=O)cc1 returned Pol kappa inh inconclusive, Pol iota inh 5.2%, FEN1 inh-1 inconclusive, POLB inh 22.4µM*, WRN inhibitor inconclusive, Pol eta inh 15.8µM* and FEN1 inh-2 inconclusive.

Bioassay records (PubChem BioAssay)
